Values joined by “and” are separate entries in the source; they are usually repeats but may differ in a detail not shown here. Equal entries are not always repeated. The whole screen tested about 16,000 compounds, of which about 5,800 (36%) were called active. Roughly 23% stayed inconclusive and do not appear here. The call rests on the fitted dose curve; in most records, active means well fitted curve in the direction sought with a large enough effect; inconclusive means small, poorly fitted or top-dose-only effect, or effect the other way; inactive means no such curve, though single readings can be large or run the other way. The list shows a part of the results.
Target: Cytochrome P450 2C19 (Homo sapiens) (UniProt P33261)
Assay: Cytochrome panel assay with activity outcomes
Details: recombinant CYP, pro-luciferin dealkylation, luminescence, p450-cyp2c19; series mostly up to 57.1 µM
On the % scale 0 is the no-effect control and ±100 the full control effect.

Cytochrome P450 2C19 (Homo sapiens), sequence (P33261 whole entry, looked up): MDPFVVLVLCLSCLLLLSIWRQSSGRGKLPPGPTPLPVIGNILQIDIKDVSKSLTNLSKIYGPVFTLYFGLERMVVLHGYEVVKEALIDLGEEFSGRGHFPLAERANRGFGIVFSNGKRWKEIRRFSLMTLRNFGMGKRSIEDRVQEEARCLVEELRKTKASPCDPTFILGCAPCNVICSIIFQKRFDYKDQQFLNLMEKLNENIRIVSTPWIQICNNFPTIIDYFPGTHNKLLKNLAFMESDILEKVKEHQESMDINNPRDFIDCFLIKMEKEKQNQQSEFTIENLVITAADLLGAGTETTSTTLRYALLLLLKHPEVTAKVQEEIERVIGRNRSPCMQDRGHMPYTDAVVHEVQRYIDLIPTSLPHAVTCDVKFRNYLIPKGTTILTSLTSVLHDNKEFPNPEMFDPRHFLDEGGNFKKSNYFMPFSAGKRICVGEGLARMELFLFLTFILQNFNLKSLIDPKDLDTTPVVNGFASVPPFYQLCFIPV

activity, negative = inhibition, inactive:
Nc1c(OCC(=O)O)ccc2cc(S(=O)(=O)O)ccc12 -19.3% [at 11.4 µM], NS(=O)(=O)c1ccc(NC(=O)Nc2cccc3ccccc23)cc1 2.76% [at 11.4 µM], c1ccc(CCN2CCN=C2Cc2ccccc2)cc1 7.77% [at 11.4 µM], COC(=O)C/C=C\[C@@H](C)[C@@H](/C=N\OCC[C@H]1C=C[C@H](OC(C)=O)[C@@H](COC(C)=O)O1)NS(=O)(=O)c1ccc(C)cc1 -2.17% [at 11.4 µM], Cc1ccc(C)c(OCCCC(C)(C)C(=O)O)c1 -33.3% [at 25.6 µM], Nc1nc(-c2ccccc2)c(-c2ccccc2)c(-c2nc(N)nc(-c3ccccc3)c2-c2ccccc2)n1 13% [at 11.4 µM], C=CC1=C(C(=O)O)N2C(=O)[C@@H](NC(=O)/C(=N\OCC(=O)O)c3csc(N)n3)[C@@H]2SC1 21.8% [at 25.6 µM], Cc1sc2ccccc2[n+]1CCC(=O)O 13.1% [at 11.4 µM], Cc1ccc(C(=O)c2ccc(CC(=O)O)n2C)cc1 -10.5% [at 25.6 µM], CCN(CC)[C@@H](C)CN1c2ccccc2Sc2ccccc21 -42.8% [at 25.6 µM], CS(=O)(=O)c1ccc(/C=N\NC(N)=S)cc1 -0.291% [at 11.4 µM], O[C@H](C[C@@H]1CCCCN1)c1ccc2c(c1)oc1ccccc12 -14.6% [at 11.4 µM], C/C(CCC(=O)OC[C@@H]1O[C@H](C#Cc2ccccc2)C=C[C@@H]1Oc1ccc(C)cc1)=N/OC[C@@H](C)[C@H](OCc1ccccc1)C(C)C -30.1% [at 11.4 µM], CCCN[C@@H](C)C(=O)Nc1c(C)csc1C(=O)OC -40.8% [at 25.6 µM], CC(C)c1ccc(/C(C(=O)O)=C(\O)C(=O)O)cc1 -8.84% [at 11.4 µM], Cc1cc(-c2ccccc2)nnc1NCCN1CCOCC1 -34.1% [at 25.6 µM], O[C@]1(c2ccccc2)c2ccccc2NC2=NCCN21 36.2% [at 11.4 µM], CN(C)CCCN1c2ccccc2C(C)(C)c2ccccc21 1.8% [at 11.4 µM]

AC50, active:
O=C(NCCCn1ccnc1)c1ccc(Br)c(S(=O)(=O)N2CCOCC2)c1 17.8 µM, CCOC(=O)C1=C(C)NC2=C(C(=O)C(C(=O)OCC)C(c3ccc(OC)cc3)C2)C1c1ccccn1 (stereo unspecified) 20 µM, CC(C)(C)N(NC(=O)Nc1ccccc1)C(=O)c1ccccc1Cl 11.2 µM, Cn1nc(C(F)(F)F)c(/C=N/OCc2c(Cl)cccc2Cl)c1Cl 0.282 µM, CCN(CC)CC#CCC(C)(c1ccccc1)c1ccccc1 0.447 µM, CN(C)c1ccc(-c2nccc(Nc3ccc(F)cc3)n2)cc1 3.16 µM, CNc1cc(CS(=O)c2ccccc2)nc(-c2ccccc2)n1 (stereo unspecified) 1.41 µM, Cc1cccc(C)c1NC(=S)NC(=O)CCc1ccccc1 3.55 µM, Clc1ccccc1CSc1nnc(/C=C/c2ccccc2)o1 6.31 µM, O=C(c1cc(-c2ccc(Cl)cc2Cl)on1)N1CCN(C(=O)c2ccco2)CC1 3.16 µM, NCCCCCCNS(=O)(=O)c1cccc2c(Cl)cccc12 200 nM and 10 nM, CNC(=S)N1N=C(c2ccc(OC)cc2)CC1c1ccc(N(C)C)cc1 (stereo unspecified) 3.16 µM, Cc1nn(CC(=O)NCc2ccccc2Cl)c(C)c1[N+](=O)[O-] 15.8 µM, O=C(CSCc1ccccc1)Nc1cccc(C(=O)Nc2ccccc2C(=O)O)c1 11.2 µM, CSC1=C(C#N)C(c2ccccc2Cl)C2=C(N1)c1ccccc1C2=O (stereo unspecified) 0.355 µM, O=C1C(SCCO)=C(SCCO)C(=O)c2ccccc21 0.0794 µM, CCCn1c(/C=C/c2ccccc2)nc2ccccc21 7.94 µM, Nc1nnc(C(c2ccccc2)c2ccccc2)s1 22.4 µM, CC(C)(Oc1ccc(Cl)cc1)C(=O)Nc1ccncc1 0.0562 µM, Clc1ccc(/C=N/c2c(-c3ccc(Cl)cc3)nc3n2CCS3)cc1 14.1 µM, Cn1sc(NC(=O)c2ccccc2Cl)nc1=O 14.1 µM, O=C(NC12CC3CC(CC(C3)C1)C2)C12CC3CC(C1)CC(n1cnc(Cl)n1)(C3)C2 8.91 µM, O=C(O)c1ccccc1Nc1cccc(OCc2ccc3ccccc3n2)c1 5.01 µM, CN(CCCNC(=O)C1CCC(=O)N1Cc1ccccc1Cl)c1ccccc1 (stereo unspecified) 10 µM, Cn1c(=O)c(CCc2ccccc2)nc2cnc(Nc3ccccc3)nc21 15.8 µM, Cc1c(C=O)c2ccccn2c1C(=O)c1ccncc1 1.78 µM, O=C1C=C(NCCc2cc(Br)c(O)c(Br)c2)C(=O)c2ncccc21 0.501 µM, Cc1cc(C(=O)CSc2nnc(N)s2)c(C)n1CCc1ccc(F)cc1 0.794 µM, FC(F)(F)c1ccccc1-c1nccc(NCc2ccccc2)n1 6.31 µM, N#Cc1cccc(-c2cncnc2NCc2cccs2)c1 7.94 µM, CCCCc1ccc(-c2csc(/C(C#N)=C/c3ccc(C)o3)n2)cc1 5.62 µM, COc1ccc(-n2c(=O)c(-c3ccc(Cl)cc3)nc3cnc(N4CCOCC4)nc32)cc1 25.1 µM, O=C(C1CCN(S(=O)(=O)c2cccc3nsnc23)CC1)N1CCCc2ccccc21 2 µM, CCCn1nc2cc(C(=O)NCc3ccccc3OC)ccc2c1OCC 20 µM, COc1cc(C(=O)OC(C)C(=O)Nc2ccc3c(c2)OCO3)ccc1OCc1c(C)noc1C (stereo unspecified) 14.1 µM, CCOc1ccc(N(CCC#N)S(=O)(=O)c2ccc(OC)cc2)cc1 3.55 µM, Cc1ccccc1C(=O)c1c[nH]c(C(=O)NCC2CCCO2)c1 (stereo unspecified) 1 µM, COC(=O)Cn1c(CN(Cc2ccccc2)Cc2ccccc2)nc2c1c(=O)[nH]c(=O)n2C 28.2 µM, CC/C=C\CC[C@H](OC(=O)c1ccc(Br)cc1)C1=CCCCC1=O 2 µM, CC=C(/C(=C/C)c1ccc(O)cc1)c1ccc(O)cc1 3.16 µM, COc1cccc(-c2nc(NCc3cccs3)c3ccccc3n2)c1 3.16 µM, COC(=O)/C=C\c1cc(O)ccc1O 15.8 µM, Cc1nn(CC(O)COc2ccc3c(c2)CCC3)c(C)c1Br (stereo unspecified) 2 µM

AC50, inactive:
CN=C(NC#N)NCCSC[C@H]1N=CN=C1C, CCOc1ccc(NC(=S)NC(=O)/C=C/c2ccc(OC)c(OC)c2)c([N+](=O)[O-])c1, CCOC(=O)Cc1cc(=O)n2[nH]c(C)c(C#N)c2n1, COCCn1c(=O)c(-c2cc(F)cc(F)c2)nc2cnc(N3CCOCC3)nc21, Cc1cnc(CNc2cc(-c3ccccc3C)ncn2)cn1, CCOc1ccc(C2C(C(=O)O)c3ccccc3C(=O)N2CCN2CCOCC2)cc1 (stereo unspecified), C[C@H](CCC(=O)NCC(=O)O)[C@H]1CC[C@H]2[C@H]3[C@@H](C[C@@H](O)[C@]12C)[C@]1(C)CC[C@H](O)C[C@@H]1C[C@@H]3O, Nc1ccc(S(=O)(=O)Nc2ccccn2)cc1, O=C(Nn1cc(C(=O)N2CCN(c3ccccc3F)CC2)c2ccccc2c1=O)c1cnccn1, COc1ccc(CC(=O)NCCN2CCCC2)cc1, Cc1nc(N=Nc2ccc(S(=O)(=O)O)cc2S(=O)(=O)O)c(COP(=O)(O)O)c(C=O)c1O, C[N+]1(C)CCc2cc3c(cc2[C@@H]1[C@@H]1C(=O)Oc2c1ccc1c2OCO1)OCO3, CS(=O)(=O)Nc1cccc(-c2ccc3ncnc(N4CCNCC4)c3c2)c1, COC(=O)N1CCC2(CCCN(C(=O)Nc3cccc(F)c3)C2)CC1, CN1CCCCC1=NCCCn1cnc2c1c(=O)n(C)c(=O)n2C, CC(C)CN1CCC2(CC1)CCN(C(=O)c1cccc(F)c1)CC2, Cc1cc(C)c[n+](CC(=O)c2cc3ccccc3oc2=O)c1, O=C(OCCN1CCCCC1)c1c[nH]c2ccccc12, COc1ccc(NC(=O)C2(c3ccc(NC(=O)c4ccc(OC(C)=O)cc4)cc3)CCCC2)cc1, COc1ccc2c(c1)C(=O)N(CCc1ccc(S(=O)(=O)NC(=O)NC3CCCCC3)cc1)C(=O)C2(C)C, Cc1ccc(CS(=O)(=O)CCC(=O)N2CCOCC2)cc1, CS(=O)(=O)N1CCC2(CCCN(C(=O)Nc3cccc(F)c3)C2)CC1, OC[C@@H]1O[C@H](O)[C@@H](Cl)[C@H](O)[C@@H]1O, COc1cc2c(cc1OC)[C@H](c1ccccc1)CN(C)CC2, CSc1nc2nc3c(c(=O)n2[nH]1)CN(Cc1ccccc1)CC3, CCCN(CCC)CCCNC(=O)c1ccc2c(c1)N(CC)C(=O)c1ccccc1S2=O (stereo unspecified), C=C1CC[C@H](O)C/C1=C/C=C1\CCC[C@]2(C)[C@H]1CC[C@H]2[C@@H](C)/C=C\[C@@H](C)C(C)C, Cc1nc2ncnn2c(C)c1CCC(=O)Nc1ccc(S(=O)(=O)N2CCCCCC2)cc1, Clc1ccccc1-c1nc(NC2CCNCC2)c2ccccc2n1, Cn1c(C(F)(F)F)nc2c(=O)oc3ccccc3c21

From PubChem BioAssay AID1851 (National Center for Advancing Translational Sciences (NCATS), 2009)
